Assay [1] is described as follows: ATG_M_32_TRANS: Attagene TRANS-FACTORIAL HepG2 Assay for M32 Transcription Factor (Internal Marker) (AID 2282984; active = hit-call score of the fitted dose curve at least 0.9, where 1 is the maximum;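 note: transcript level of a background control reporter unit measured by RT-PCR and capillary electrophoresis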). The settings on record: HepG2 Attagene TRANS M32 internal marker reporter. A digest of the protocol: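 Cell-based TRANS-format assay in HepG2: exogenous chimeric GAL4 reporter units transiently expressed, compounds applied 24 h. Reporter mRNA detected by RT-PCR plus capillary electrophoresis; this readout is an internal background marker.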

Assay [2] deals with Transcriptional activator Myb (Homo sapiens) (UniProt P10242). The assay is described as follows: ATG_Myb_CIS: Attagene CIS-FACTORIAL HepG2 Assay for human Myeloblastosis (Myb) Proto-Oncogene Transcription Factor (AID 2282986). The conditions noted are these: HepG2 Attagene CIS-FACTORIAL Myb reporter transcription; actives raise or lower the signal. A digest of the protocol:
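HepG2 cells were transiently transfected with cis-regulated multiple reporter transcription units reflecting endogenous Myb activity, then exposed to compound for 24 hours. Reporter mRNA was measured by RT-PCR with capillary electrophoresis; bidirectional fitting versus DMSO baseline.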

The target in assay [3] is Nuclear respiratory factor 1 (Homo sapiens) (UniProt Q16656). Description: ATG_NRF1_CIS: Attagene CIS-FACTORIAL HepG2 Assay for human Nuclear Respiratory Factor 1 (NRF1) Orphan Gene (AID 2282987). The settings on record: HepG2 NRF1 cis-element reporter, Attagene multiplex; actives raise or lower the signal. The gist of the method:
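HepG2 cells transiently transfected with multiple reporter transcription units under cis-regulatory promoter control, so endogenous transcription-factor activity is read. After 24 h compound exposure, reporter mRNA quantified by RT-PCR, fluorescent labelling, HpaI digestion and capillary electrophoresis; bidirectional fitting versus DMSO.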

Assay [4] in a line: ATG_NFI_CIS: Attagene CIS-FACTORIAL HepG2 Assay for human Nuclear Factor I (NFI) (AID 2282989). The conditions noted are these: HepG2 cis-regulatory reporter, NFI response element transcription; actives raise or lower the signal. A digest of the protocol:
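Multiplexed cis-reporter system in human HepG2 cells reports native TF activity as reporter mRNA induction 24 h post-dose. Fragments labelled with 6-FAM, HpaI-digested and resolved by capillary electrophoresis; activity fitted both directions versus DMSO.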

Assay [5] addresses Myc proto-oncogene protein (Homo sapiens) (UniProt P01106). Description: ATG_Myc_CIS: Attagene CIS-FACTORIAL HepG2 Assay for human Myelocytomatosis (Myc) Proto-Oncogene Transcription Factor (AID 2282990). The conditions noted are these: HepG2, Attagene cis-reporter transcription factor activity; actives raise or lower the signal. The gist of the method: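 HepG2, transient MRTU transfection (cis promoters, endogenous TFs); 24 h dosing; TriZol RNA → oligo(dT) RT → PCR → 6-FAM primer extension → HpaI cut → CE. Bidirectional fit vs DMSO.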

Assay [6] is described as follows: ATG_NF_kB_CIS: Attagene CIS-FACTORIAL HepG2 Assay for human Nuclear Factor Kappa B (NF-kB) (AID 2282991). The settings on record: HepG2 Attagene cis-factorial NF-kB reporter mRNA; actives raise or lower the signal. A digest of the protocol:
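HepG2 cells transiently transfected with multiplexed cis-element reporter units measuring endogenous transcription factor activity; reporter mRNA read 24 h after dosing by RT-PCR, fluorescent labelling, HpaI digestion and capillary electrophoresis. Bidirectional fit against DMSO baseline.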

A short description of assay [7]: ATG_NRF2_ARE_CIS: Attagene CIS-FACTORIAL HepG2 Assay for human Nuclear Factor Erythroid 2 Related Factor 2 (NFR2) response to Antioxidant Response Elements (ARE) (AID 2282992).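 For AC50: reporter mRNA level measured by RT-PCR and capillary electrophoresis fluorescence.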 The settings on record: HepG2 Attagene ARE/NRF2 reporter, transcription factor activity; actives raise or lower the signal. The gist of the method:
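Fluorescence intensity of reporter-specific cDNA fragments, separated by capillary electrophoresis, reflects mRNA induction in transfected HepG2 cells at 24 h. Activity is fitted bidirectionally, DMSO serving as baseline.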

Assay [8] in a line: ATG_Oct_MLP_CIS: Attagene CIS-FACTORIAL HepG2 Assay for human Octamer-Binding Transcription Factor (Oct) (AID 2282993). The settings on record: HepG2 Attagene cis-factorial Oct reporter, mRNA; actives raise or lower the signal. A digest of the protocol:
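After 24 h compound exposure, transfected HepG2 cells were lysed for total RNA; reporter-specific cDNA was PCR-amplified, fluorescently labelled and sized by capillary electrophoresis. Bidirectional curve fitting used DMSO as baseline.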

Assay [9] has as its target Cellular tumor antigen p53 (Homo sapiens) (UniProt P04637). Description: ATG_p53_CIS: Attagene CIS-FACTORIAL HepG2 Assay for human p53 Transcription Factor (AID 2282994). The settings on record: HepG2 p53 cis-element reporter, Attagene mRNA; actives raise or lower the signal. A digest of the protocol: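 Transiently transfected HepG2 (multiple cis reporter transcription units); exposure 24 h; reporter RNA via RT-PCR, 6-FAM extension, 2 h HpaI digest at 37 C, CE detection; DMSO baseline.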

The target of assay [10] is human Peroxisome Proliferator-activated Receptor alpha (PPARa), PPARA (gene 5465) (UniProt Q07869). Description: ATG_PPARa_TRANS: Attagene TRANS-FACTORIAL HepG2 Assay for human Peroxisome Proliferator-activated Receptor alpha (PPARa) (AID 2283001; active = hit-call score of the fitted dose curve at least 0.9, where 1 is the maximum). The gist of the method:
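Transfected HepG2 cells treated with test chemical for 24 h. RNA isolated, reverse-transcribed with oligo(dT), PCR-amplified, FAM-labelled and HpaI-digested. Fragments sized by capillary electrophoresis; gain-of-signal fit relative to DMSO.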

Assay [11] deals with human Peroxisome Proliferator-activated Receptor delta (PPARd), PPARD (gene 5467) (UniProt Q03181). Description: ATG_PPARd_TRANS: Attagene TRANS-FACTORIAL HepG2 Assay for human Peroxisome Proliferator-activated Receptor delta (PPARd) (AID 2283002; active = hit-call score of the fitted dose curve at least 0.9, where 1 is the maximum). The gist of the method:
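Transient HepG2 transfection (multiple GAL4-UAS RTUs, chimeric receptor-Gal4); 24 h dosing; total RNA → oligo(dT) RT → PCR → 6-FAM primer extension → HpaI cut → CE. Positive direction vs DMSO.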

A short description of assay [12]: ATG_M_06_TRANS: Attagene TRANS-FACTORIAL HepG2 Assay for M06 Transcription Factor (Internal Marker) (AID 2282983; active = hit-call score of the fitted dose curve at least 0.9, where 1 is the maximum;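 note: reporter transcript level by RT-PCR then capillary electrophoresis fluorescence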). The conditions noted are these: HepG2 Attagene TRANS M06 internal marker reporter. A digest of the protocol:
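In this multiplexed HepG2 system, compounds are incubated 24 h with cells carrying GAL4-UAS reporter units. Reporter RNA is amplified and resolved by capillary electrophoresis, and induction is scored against DMSO.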

Assay [13] deals with Nuclear receptor subfamily 4 group A member 2 (Homo sapiens) (UniProt P43354). Description: ATG_NURR1_TRANS: Attagene TRANS-FACTORIAL HepG2 Assay for human Nuclear Receptor Related Protein 1 (NURR1) (AID 2282985; active = hit-call score of the fitted dose curve at least 0.9, where 1 is the maximum). The conditions noted are these: HepG2 Attagene TRANS reporter, mRNA readout. A digest of the protocol: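 Measures transcriptional activation by an exogenous NR-Gal4 chimera in transfected HepG2 liver cells. After 24 h, reporter RNA is reverse-transcribed, amplified and resolved by capillary electrophoresis; DMSO defines baseline.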

A short description of assay [14]: BSK_3C_TissueFactor: BioMAP Diversity Plus: 3C Assay for Tissue Factor Biomarker Activity (AID 2282997). The conditions noted are these: BioMAP 3C HUVEC, tissue factor biomarker readout; actives raise or lower the signal. A digest of the protocol: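 Readout: Tissue Factor ELISA. Cells: human primary umbilical vein endothelium. Time: 24 h after dosing. Analysis: bidirectional fit, DMSO baseline.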

A short description of assay [15]: BSK_3C_uPAR: BioMAP Diversity Plus: 3C Assay for Urokinase-type plasminogen activator receptor (uPAR) Biomarker Activity (AID 2282998). The conditions noted are these: BioMAP 3C HUVEC, uPAR biomarker ELISA; actives raise or lower the signal. The gist of the method:
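Values derive from bidirectional curve fitting relative to DMSO, which served as baseline of activity. uPAR was measured by ELISA in human umbilical vein endothelial primary cultures 24 h after compound addition.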

A short description of assay [16]: BSK_3C_VCAM1: BioMAP Diversity Plus: 3C Assay for Vascular cell adhesion molecule 1 (VCAM1) Biomarker Activity (AID 2282999). The settings on record: BioMAP 3C HUVEC, VCAM1 ELISA, cytokine-stimulated; actives raise or lower the signal. The gist of the method:
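Activity fitted in both directions relative to DMSO, with ELISA measurement of the surface marker on primary HUVEC (3C) at 24 h post-treatment; parallel SRB staining (0.1% SRB, TCA-fixed, 560 nm) flagged overt cytotoxicity.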
In general terms: ELISA stands for enzyme-linked immunosorbent assay.

Assay [17] is described as follows: BSK_4H_Eotaxin3: BioMAP Diversity Plus: 4H Assay for Eotaxin 3 Biomarker Activity (AID 2283000).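 Note: CCL26 protein level quantified by ELISA in parallel with SRB cytotoxicity check.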 The conditions noted are these: primary human endothelial cells (HUVEC); actives raise or lower the signal. The gist of the method: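 HUVEC, 24 h post-dose, ELISA for Eotaxin-3/CCL26. Gain or loss of signal fitted bidirectionally vs DMSO baseline.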

The structures appear in SMILES notation. Records with an inconclusive call do not appear. More than one record can exist for a structure, and the calls need not agree. Active and inactive are the calls of the source. Rule for the calls, unless noted: active = hit-call score of the fitted dose curve at least 0.9, where 1 is the maximum; inactive = score below 0.9.

Sequence of human Peroxisome Proliferator-activated Receptor delta (PPARd), PPARD (gene 5467) (Q03181 whole entry, looked up, the tested form may be a part): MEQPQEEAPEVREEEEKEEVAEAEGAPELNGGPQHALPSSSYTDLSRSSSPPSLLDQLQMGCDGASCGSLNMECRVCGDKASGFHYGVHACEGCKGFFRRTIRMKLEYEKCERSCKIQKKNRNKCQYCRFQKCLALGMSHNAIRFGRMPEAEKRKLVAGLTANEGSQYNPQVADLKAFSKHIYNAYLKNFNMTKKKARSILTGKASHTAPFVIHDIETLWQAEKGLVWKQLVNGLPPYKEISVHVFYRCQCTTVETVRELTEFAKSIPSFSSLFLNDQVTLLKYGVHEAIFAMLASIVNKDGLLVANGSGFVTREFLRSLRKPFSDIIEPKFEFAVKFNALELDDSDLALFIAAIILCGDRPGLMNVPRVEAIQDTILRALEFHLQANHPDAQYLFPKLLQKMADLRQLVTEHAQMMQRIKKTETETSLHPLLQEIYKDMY
Sequence of Myc proto-oncogene protein (Homo sapiens) (P01106 whole entry, looked up): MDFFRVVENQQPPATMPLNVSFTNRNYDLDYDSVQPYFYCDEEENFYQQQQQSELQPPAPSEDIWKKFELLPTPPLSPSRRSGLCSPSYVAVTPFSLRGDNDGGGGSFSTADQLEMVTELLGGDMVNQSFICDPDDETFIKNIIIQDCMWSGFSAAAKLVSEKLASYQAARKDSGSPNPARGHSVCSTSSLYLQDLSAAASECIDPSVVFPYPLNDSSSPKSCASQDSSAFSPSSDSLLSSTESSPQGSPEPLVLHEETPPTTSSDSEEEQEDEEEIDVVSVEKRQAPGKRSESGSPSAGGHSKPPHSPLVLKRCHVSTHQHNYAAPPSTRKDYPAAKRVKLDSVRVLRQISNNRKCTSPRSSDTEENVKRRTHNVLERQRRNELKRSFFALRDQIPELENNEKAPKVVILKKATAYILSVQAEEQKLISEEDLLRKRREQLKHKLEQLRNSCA
Sequence of Nuclear respiratory factor 1 (Homo sapiens) (Q16656 whole entry, looked up): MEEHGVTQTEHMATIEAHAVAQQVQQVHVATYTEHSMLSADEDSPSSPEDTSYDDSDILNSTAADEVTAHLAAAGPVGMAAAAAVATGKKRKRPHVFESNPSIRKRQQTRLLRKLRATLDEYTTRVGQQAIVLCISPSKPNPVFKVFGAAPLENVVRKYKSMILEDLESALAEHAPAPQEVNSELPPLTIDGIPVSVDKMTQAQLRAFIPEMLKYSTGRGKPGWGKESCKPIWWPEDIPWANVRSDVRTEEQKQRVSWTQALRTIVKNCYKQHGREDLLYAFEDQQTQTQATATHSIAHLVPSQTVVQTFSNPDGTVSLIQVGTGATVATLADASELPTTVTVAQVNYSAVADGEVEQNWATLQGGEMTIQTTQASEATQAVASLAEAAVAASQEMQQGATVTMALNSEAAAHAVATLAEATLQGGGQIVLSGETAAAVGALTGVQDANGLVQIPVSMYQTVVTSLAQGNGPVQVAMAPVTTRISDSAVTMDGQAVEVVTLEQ
Sequence of human Peroxisome Proliferator-activated Receptor alpha (PPARa), PPARA (gene 5465) (Q07869 whole entry, looked up, the tested form may be a part): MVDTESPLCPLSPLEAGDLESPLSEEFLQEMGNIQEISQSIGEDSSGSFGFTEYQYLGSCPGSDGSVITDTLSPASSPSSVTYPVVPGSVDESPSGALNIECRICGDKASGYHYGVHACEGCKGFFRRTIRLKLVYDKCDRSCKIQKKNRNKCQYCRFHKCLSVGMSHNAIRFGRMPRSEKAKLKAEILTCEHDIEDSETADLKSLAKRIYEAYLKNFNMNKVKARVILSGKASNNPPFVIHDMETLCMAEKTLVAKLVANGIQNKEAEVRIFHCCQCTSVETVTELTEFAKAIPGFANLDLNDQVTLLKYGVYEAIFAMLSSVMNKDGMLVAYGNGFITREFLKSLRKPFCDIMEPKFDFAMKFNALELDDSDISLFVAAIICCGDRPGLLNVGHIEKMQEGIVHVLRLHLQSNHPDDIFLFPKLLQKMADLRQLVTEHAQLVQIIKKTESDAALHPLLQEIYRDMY
Sequence of Cellular tumor antigen p53 (Homo sapiens) (P04637 whole entry, looked up): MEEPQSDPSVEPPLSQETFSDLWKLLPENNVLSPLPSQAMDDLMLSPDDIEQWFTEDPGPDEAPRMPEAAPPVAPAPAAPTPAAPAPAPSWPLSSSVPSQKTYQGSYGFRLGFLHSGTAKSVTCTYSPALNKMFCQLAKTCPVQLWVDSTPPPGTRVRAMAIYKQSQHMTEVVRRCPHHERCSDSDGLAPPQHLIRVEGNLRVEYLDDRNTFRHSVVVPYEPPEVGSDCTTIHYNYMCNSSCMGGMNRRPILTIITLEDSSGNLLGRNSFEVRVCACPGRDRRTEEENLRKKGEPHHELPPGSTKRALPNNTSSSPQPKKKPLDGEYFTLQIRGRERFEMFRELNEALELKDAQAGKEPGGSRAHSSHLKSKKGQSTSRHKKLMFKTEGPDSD
Sequence of Nuclear receptor subfamily 4 group A member 2 (Homo sapiens) (P43354 whole entry, looked up, the tested form may be a part): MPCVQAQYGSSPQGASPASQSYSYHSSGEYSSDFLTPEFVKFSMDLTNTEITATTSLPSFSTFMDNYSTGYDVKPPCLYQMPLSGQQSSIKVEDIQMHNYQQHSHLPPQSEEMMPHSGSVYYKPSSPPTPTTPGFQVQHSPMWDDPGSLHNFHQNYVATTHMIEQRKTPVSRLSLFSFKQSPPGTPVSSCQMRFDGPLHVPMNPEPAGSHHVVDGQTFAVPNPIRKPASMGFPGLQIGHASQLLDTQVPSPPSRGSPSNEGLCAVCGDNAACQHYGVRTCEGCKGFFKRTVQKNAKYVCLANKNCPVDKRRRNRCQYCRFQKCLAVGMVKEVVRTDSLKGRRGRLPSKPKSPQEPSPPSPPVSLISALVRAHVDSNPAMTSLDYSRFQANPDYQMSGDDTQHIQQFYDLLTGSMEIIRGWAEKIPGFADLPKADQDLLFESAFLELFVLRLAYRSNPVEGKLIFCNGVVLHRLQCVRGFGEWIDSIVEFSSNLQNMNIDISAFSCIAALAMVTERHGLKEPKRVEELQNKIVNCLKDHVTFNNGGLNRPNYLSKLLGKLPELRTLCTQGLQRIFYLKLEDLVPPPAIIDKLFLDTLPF
Sequence of Transcriptional activator Myb (Homo sapiens) (P10242 whole entry, looked up): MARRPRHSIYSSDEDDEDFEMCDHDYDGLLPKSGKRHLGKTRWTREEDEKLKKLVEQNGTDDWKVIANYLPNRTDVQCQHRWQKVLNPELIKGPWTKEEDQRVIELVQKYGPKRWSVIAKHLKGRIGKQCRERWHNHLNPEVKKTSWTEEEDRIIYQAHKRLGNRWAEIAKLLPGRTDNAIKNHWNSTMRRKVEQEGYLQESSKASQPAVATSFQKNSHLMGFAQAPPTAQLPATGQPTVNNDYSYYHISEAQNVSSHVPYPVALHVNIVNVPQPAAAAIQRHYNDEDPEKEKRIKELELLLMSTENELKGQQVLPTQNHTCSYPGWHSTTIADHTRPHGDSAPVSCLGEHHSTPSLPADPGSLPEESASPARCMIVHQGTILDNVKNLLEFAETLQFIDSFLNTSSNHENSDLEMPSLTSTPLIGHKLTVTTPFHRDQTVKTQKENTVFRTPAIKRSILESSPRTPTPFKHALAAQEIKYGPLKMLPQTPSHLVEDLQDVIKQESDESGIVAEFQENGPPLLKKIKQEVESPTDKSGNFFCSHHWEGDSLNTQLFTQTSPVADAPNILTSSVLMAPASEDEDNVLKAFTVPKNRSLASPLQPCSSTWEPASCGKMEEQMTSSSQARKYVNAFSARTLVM

Consider `FC(F)(F)C1(F)C(F)(F)C(F)(F)C(F)(F)C1(F)F`, for which the call in assay [1], in [2], in assay [3], in assay [4], in [5] and in assay [6] was inactive. Also, the compound was classed as inactive in assay [7], in [8], in [9], in assay [10] and in [11].
As to `O=C(C=C(O)C(F)(F)F)C(F)(F)F`, the outcome in assay [1], in assay [2], in assay [3], in assay [5], in assay [6] and in assay [7] was inactive. The compound was classed as inactive in [8] and in assay [9].
`Brc1ccc(Oc2ccc(Br)cc2Br)cc1`: the call in assay [12], in assay [13], in [2], in assay [3], in [5] and in assay [6] was inactive. In addition, the call in assay [7], in [8], in assay [9] and in [10] was inactive.
In the case of `COc1cc([N+](=O)[O-])ccc1N`, the compound was called inactive in [2], in [3], in [4], in assay [5], in [6] and in assay [7]. The result in [8], in assay [9] and in assay [10] was inactive.
Broadly, the AC50 is the concentration at which the activity in the assay is half-maximal. As to `CC(C)(C)c1ccc(CCC=O)cc1`, the outcome in assay [1], in assay [13], in [2], in assay [3], in assay [4] and in assay [5] was inactive. The compound was called inactive in assay [6] and in assay [8]. In addition, the AC50 in assay [7] is 130 µM (active); in assay [9], 182 µM (active).
With `CCC(C)c1ccccc1O` (centres undefined), the compound was classed as inactive in [12], in assay [13], in assay [2], in [3], in assay [4] and in [5]. The call in assay [6], in [7], in assay [14], in assay [15], in assay [16] and in assay [17] was inactive. The compound was classed as inactive in assay [10]. Further, in [7], the AC50 was 74.7 µM (active).
Take `CC1=NN(c2ccccc2)C(=O)C1`: the outcome in [12], in [1], in [2], in assay [3], in [5] and in assay [6] was inactive. In addition, the result in [7], in assay [8], in [9], in assay [15], in assay [16] and in assay [17] was inactive. Also, the result in assay [10] and in assay [11] was inactive. For the same compound, in [14], the AC50 is 4.46 µM (active).
For the compound `O=C(CCCN1CCC(O)(c2ccc(Cl)cc2)CC1)c1ccc(F)cc1`, the result in assay [2], in assay [5], in assay [16], in assay [17] and in assay [10] was inactive. In addition, the AC50 in assay [8] was 47.9 µM (active); in [9], 46.2 µM (active); in assay [14], 15.6 µM (active); in [15], 20 µM (active).
For `FCOC(C(F)(F)F)C(F)(F)F`, the call in assay [2], in assay [3], in assay [4], in [5], in assay [6] and in [7] was inactive. In addition, the outcome in assay [8], in assay [10] and in [11] was inactive.
As for `CCCCCCCCCCCCOS(=O)(=O)O`, the outcome in assay [14], in [15], in assay [16] and in assay [17] was inactive.

Values taken from PubChem BioAssay (EPA / NIEHS).
